# Screening data: PubChem BioAssay, several laboratories
# This is a sample that favours compounds with a hit; in the whole collection about 1.9% have one here.
# Ba/F3 V617F tox: lowers viability of Ba/F3 cells expressing EpoR and JAK2V617F; ATP luminescence; inhibition, % at 5.6 µM; actives 1.1% (n = 220,000); AID 1446;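 active means inhibition above the campaign mean plus 3 SD over all tested compounds, cut at about 24% in these data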;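 further: cytokine-independent growth of Ba/F3 cells driven by EpoR plus mutant JAK2; 0% = DMSO-treated cells and 100% = JAK inhibitor I control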
# APP 5UTR inh: APP translation inhibition; SH-SY5Y APP 5'UTR-luciferase reporter, luminescence; inhibition, % at 2 µM; actives 0.82% (n = 190,000); AID 1285;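 active means inhibition above a set limit, derived from the sample mean plus 3 SD, cut at about 45% in these data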
# IEC-6 tox: kills IEC-6 intestinal cells in KLF5 counter-screen; actives 0.78% (n = 290,000); AID 1825; inhibition, % at 5 µM; IEC-6 cytotoxicity, luminescence viability;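 further: 0% = plate median of test compound wells and 100% = cytotoxic reference compound wells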
# BaF3 tox: counter-screen for JAK2V617F inhibitors: parental Ba/F3 viability inhibitors | CellTiter-Glo ATP luminescence | inhibition, % at 5.6 µM | actives 1.1% (n = 220,000) | AID 1486;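 active means inhibition above a per-campaign cutoff, the mean inhibition of all tested compounds plus 3 SD, cut at about 27% in these data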;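 further: 0% = DMSO wells and 100% = JAK Inhibitor I control wells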
# KLF5 inh: suppresses KLF5 promoter-driven expression | DLD-1 KLF5 promoter-luciferase reporter, luminescence | inhibition, % at 5 µM | actives 0.23% (n = 290,000);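 active means inhibition above a per-plate limit of that plate's mean compound inhibition plus 3 SD, cut at about 60% in these data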;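 further: 0% = DMSO wells and 100% = LY294002 at 200 µM; higher means less KLF5 promoter-driven luciferase light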
# IEC-6 tox confirm: IEC-6 cytotoxicity, confirmation assay. shares compounds with IEC-6 tox. IEC-6 rat intestinal epithelial viability, luminescence. inhibition, % at 5 µM. actives 63% (n = 1,900). AID 1907;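 further: 0% = vehicle and 100% = reference cytotoxic drug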
# Numbers without * were called inactive; / = no result given. Unless noted, no stated cut-off is given here; in the data, active means inhibition above about 22%; inactive means the rest.
SMILES,Ba/F3 V617F tox,APP 5UTR inh,IEC-6 tox,BaF3 tox,KLF5 inh,IEC-6 tox confirm
COc1ccc(NC(=O)CCNS(=O)(=O)c2ccc3[nH]c(=O)oc3c2)cc1Cl,/,/,0,/,-5,/
CC1=NN(c2nc3ccccc3[nH]2)C(=O)/C1=C/N(C)C,58*,-28,40*,53*,-2,68*
CN1CCc2nc(NC(=O)COc3ccc4ccccc4c3)sc2C1,9,8,38*,8,-14,18
COc1ccc(N2C(N)=NC(N)=NC2(C)C)cc1,98*,8,53*,99*,-15,8
O=C1c2cccnc2C(=O)N1Cc1ccc(S(=O)(=O)N2CCOc3ccc(Cl)cc32)cc1,/,/,4,/,-8,/
O=C(Nc1ccccc1SCC1CSc2nc3ccccc3c(=O)n21)c1ccccc1Cl (stereo not given),-3,-1,60*,4,7,26*
Cc1ccc(CS(=O)(=O)c2ncc(Cl)c(C(=O)Nc3nnc(C(C)C)s3)n2)cc1,/,/,36*,/,38,18
Cc1ccc2c(c1)C(=O)C(=O)N2CC1COc2ccccc2O1 (stereo not given),/,/,83*,/,-8,9
NC(=O)c1sc2nc3c(c(-c4ccco4)c2c1N)CCC3,4,10,-18,5,19,/
CCCN1CCC(NCc2cn(C)nc2-c2ccc(Oc3ccccc3)cc2)CC1,53*,/,36*,67*,-9,43*
N/C(=N\OC(=O)c1cc([N+](=O)[O-])ccc1Cl)c1ccccn1,-2,/,-5,-4,-53,/
COc1ccc(C(=O)/C=C/C(=O)N(Cc2ccccc2)C(C(=O)NC2CCCCC2)c2ccncc2)c(O)c1 (stereo not given),0,8,0,6,-18,/
COc1ccc(Nc2nc(N)c(C(=O)c3ccc(F)cc3)s2)cc1,/,/,74*,/,48,57*
Cc1oc2c(c1C(=O)NCc1cccnc1)C(=O)c1ccccc1C2=O,94*,95*,102*,101*,-17,105*
Cc1nc2ccccc2c(=O)n1/N=C/c1ccc([N+](=O)[O-])o1,1,/,0,-5,-8,/
Cc1ccc2nc(-c3ccncc3)c(NC3CCCCC3)n2c1,0,-10,-5,1,28,/
COc1ccc(S(=O)(=O)N2CCCc3ccccc32)cc1[N+](=O)[O-],/,/,59*,/,48,44*
COc1ccc(OC)c(CCNC(=O)CCc2nnc3ccc(N4CCOCC4)nn23)c1,/,/,3,/,-42,/
O=C(NCc1ccccc1)c1nc(S(=O)(=O)Cc2ccccc2)ncc1Cl,/,/,52*,/,19,24*
Cc1ccc(C(=O)Nc2ccccc2SCC2CSc3nc4ccccc4c(=O)n32)cc1 (stereo not given),4,3,70*,6,41,45*
NC(=O)CN1CCN(Cc2ccc3c(c2)OCO3)CC1,/,/,-2,/,-42,/
Cc1cc2ccccn2c1C(=O)c1cc([N+](=O)[O-])cc([N+](=O)[O-])c1,-3,-34,3,-3,4,/
Cc1cc(=O)n2[nH]c(-c3ccccc3)cc2n1,-1,-30,12,3,-81,/
CCCOc1ccccc1/C=C1\SC(N2CCCCC2)=NC1=O,/,/,1,/,-84,/
Cc1ccc(-n2c(Cl)c(Cl)nc(Cl)c2=O)cc1,96*,97*,41*,58*,21,40*
SMILES,Ba/F3 V617F tox,APP 5UTR inh,IEC-6 tox,BaF3 tox,KLF5 inh,IEC-6 tox confirm
Cc1cc(C(=O)CSc2cccc[n+]2[O-])c(C)n1-c1ccc(OC(F)F)cc1,4,/,27*,-2,-52,-1
Cc1cc(C(C)(C)C)cc(C)c1C[n+]1ccc2ccccc2c1,/,/,28*,/,-21,22*
O=C(CSc1nc2ccccc2c(=O)n1Cc1ccccc1)Nc1ccc(Br)cc1C(=O)O,/,/,34*,/,8,20
N#Cc1ccc(NC(=O)CN2C(=O)NC3(CCCC3)C2=O)cc1,/,/,6,/,-25,/
COc1ccc(C(=O)C(CCCCC(CN(C)C)C(=O)c2ccc(OC)cc2)CN(C)C)cc1 (stereo not given),2,-21,5,8,-25,/
COC(=O)c1sc(NC(=O)c2ccc([N+](=O)[O-])o2)c(C#N)c1C,1,/,22*,2,-8,26*
Cc1cc(C)cc(N(C(=O)CNC(=O)c2ccco2)C(C(=O)NC2CCCCC2)c2cccnc2)c1 (stereo not given),/,/,1,/,4,/
O=c1[nH]c(/C=C2\C=Nc3ccccc32)c(O)n1Cc1ccccc1F,99*,63*,41*,67*,-12,37*
COC(=O)c1cc(OC)c(OC)cc1NC(=S)N1CCN(C/C=C/c2ccccc2)CC1,-4,15,0,5,-6,/
Cc1onc(-c2ccccc2Cl)c1C(=O)NC(=S)Nc1ccc(C(C)C)cc1,58*,/,22*,63*,-4,-10
Cc1cccc(NC(=O)NC(=O)c2ccccc2)n1,0,-47,-4,7,-48,/
